Source: PubChem (National Center for Advancing Translational Sciences (NCATS))
Most compounds without a hit are left out; they make up all but 2.4% or so of the library.
D2 antag: D2 dopamine receptor (human) antagonism. HEK293 TREx D2 cells, calcium flux, dopamine EC80. hit rate 2% among 340,000. inhibition, % at 10 µM. P14416; in the data active means inhibition above about 30%; inactive means below that, where a call was filed
Target sequence (P14416 whole entry, looked up): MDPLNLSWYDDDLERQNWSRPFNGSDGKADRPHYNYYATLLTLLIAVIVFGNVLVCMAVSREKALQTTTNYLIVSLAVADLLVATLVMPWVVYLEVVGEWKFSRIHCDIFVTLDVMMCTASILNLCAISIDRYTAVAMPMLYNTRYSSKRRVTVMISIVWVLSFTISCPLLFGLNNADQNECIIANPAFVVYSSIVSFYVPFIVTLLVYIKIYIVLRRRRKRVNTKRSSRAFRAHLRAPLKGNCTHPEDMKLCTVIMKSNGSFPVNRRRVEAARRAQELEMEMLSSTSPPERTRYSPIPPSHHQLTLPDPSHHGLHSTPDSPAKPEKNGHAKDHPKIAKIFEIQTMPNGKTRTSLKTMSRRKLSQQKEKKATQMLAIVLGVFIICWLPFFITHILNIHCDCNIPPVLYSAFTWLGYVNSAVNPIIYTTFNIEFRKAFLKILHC
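Tetracycline-induced HEK293 T-REx cells expressing D2 force-coupled to calcium signalling were dye-loaded, exposed to compound for 180 s, then challenged with an EC80 of dopamine; calcium flux was followed kinetically for a further 180 s.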
D2 ag-1: activates the human D2 dopamine receptor. activation, % (no concentration beside the values). hit rate 0.084% among 360,000. P14416. DiscoveRx PathHunter D2 beta-arrestin, luminescence, 90 min; 100% = 57 uM dopamine signal. AID 624465; in the data active means activation above about 40%; inconclusive means between about 15% and that limit
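DiscoveRx PathHunter D2 beta-arrestin cells (2,100/well) attached overnight, then compound-stimulated 90 min at 37 C in HBSS/10 mM HEPES/0.1% Tween-20 buffer; beta-galactosidase complementation read by luminescence after 1 h at ambient temperature. Dopamine 57 uM final (EC100) as control.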
D2 ag-2: activates the human D2 dopamine receptor | HEK293 T-REx D2 cells, calcium flux agonist mode | activation, % at 2 µM | hit rate 0.53% among 340,000;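 active means activation over 3 SD above normal in the single-dose calcium agonist read, cut at about 30% in these data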
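Calcium-flux readout, 1 cycle/sec over 180 s following compound pin transfer, in inducible HEK293 Trex D2 cells (force-coupled); dopamine controls included. Positive calcium responses during this window marked compounds as potential agonists.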
D2 PAM-1: positive allosteric modulators of human D2 dopamine receptor | HEK293 T-REx D2, calcium flux, EC20 dopamine potentiation | potentiation, % at 10 µM | hit rate 0.34% among 340,000;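 active means potentiation over 3 SD above the plate norm, cut at about 30% in these data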
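Calcium flux readout, no-wash dye, 1 read/s. Inducible HEK293 Trex D2 line, overnight 30 C. Compound alone 180 s (agonist flags), then EC20 dopamine, another 180 s to score potentiation.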
D2 PAM-2: human D2 receptor positive allosteric modulation; P14416; DiscoveRx D2 beta-arrestin cells, luminescence, 90 min; 100% = 57 uM dopamine signal; potentiation, % (concentration not given with the values); hit rate 0.23% among 360,000; AID 624464; in the data active means potentiation above about 50%; inconclusive means mostly about 30% to 49%
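PathHunter beta-arrestin assay in DiscoveRx D2 cells. Compounds were added with an EC20 of dopamine (50 nM final) for 90 min at 37 deg C. Luminescence was read 1 h after detection reagent, with 57 uM dopamine as the EC100 control.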
Large screens that a line does not name were inactive.

COc1ccc([N+](=O)[O-])cc1NC(=O)C(C)OC(=O)CSC(C)C(=O)Nc1cc(C)on1 (stereo unspecified)	D2 antag 36
CCOc1ccc(OCC)c(NC(=O)Cn2nc(CC)n3c(cc4sccc43)c2=O)c1	none (no result: D2 antag, D2 ag-1, D2 PAM-2)
COc1ccc(CNC(=O)CCC2N=C3c4ccccc4N=C(SCc4ccccc4F)N3C2=O)cc1 (stereo unspecified)	none (no result: D2 antag, D2 ag-1, D2 PAM-2)
CC1CCCC(C)N1CCCNC(=O)c1ccc2nc(N3CCOCC3)sc2c1 (stereo unspecified)	none (no result: D2 antag, D2 ag-2)
COc1ccc(Cl)cc1NC(=O)NCC1CCN(Cc2cc(C)ccc2C)CC1	D2 antag 55
CN(C)/C=C1\C=C2C(=O)c3ccccc3N2C1=O	D2 ag-2 95.5
CCC(=O)N1CCc2cc(S(=O)(=O)CCC(=O)Nc3ccc(OC(F)(F)F)cc3)ccc21	none (no result: D2 antag, D2 ag-1, D2 PAM-2)
COc1ccc([N+](=O)[O-])cc1/C=N/NC(=O)/C(=C\c1cccs1)NC(=O)c1ccccc1	D2 antag 43
Cc1nn(Cc2ccccc2)c(C)c1/C=N/NC(=O)CNc1cccc(C(F)(F)F)c1	none
Cc1cccc(C(=O)NCc2cn3cccc(C)c3n2)c1	none (no result: D2 antag, D2 ag-1, D2 ag-2, D2 PAM-2)
COc1ccc2[nH]c3c(c2c1)CCn1c-3nc2sc(C(=O)Nc3ccccc3)c(C)c2c1=O	D2 antag 39 (no result: D2 ag-1, D2 PAM-2)
Cc1cccc2c3c([nH]c12)CCN(C)C3	D2 antag 66
CCCn1c2ccccc2c2cnn(CC(=O)NCCc3cc(OC)ccc3OC)c(=O)c21	none (no result: D2 antag, D2 ag-1, D2 PAM-2)
COc1ccc(-c2cn3c(n2)sc2cc(C(=O)NC4CCCc5ccccc54)ccc23)cc1 (stereo unspecified)	none (no result: D2 antag, D2 ag-1, D2 PAM-2)
COc1ccc(S(=O)(=O)NCC2CCCO2)cc1NC(=O)c1ccccc1F (stereo unspecified)	D2 antag 36
COc1ccc(NC(=O)C(c2ccc(OC)cc2)N(C)C(=O)CNC(C)=O)cc1 (stereo unspecified)	D2 antag 38
CC1CCN(C(=O)Cn2cc(SCc3ccccc3)c3ccccc32)CC1	none (no result: D2 antag, D2 ag-1, D2 PAM-1, D2 PAM-2)
Nc1cccc(C(=O)OCC(=O)Nc2cccc3c2C(=O)c2ccccc2C3=O)c1	D2 ag-1 inconclusive, D2 PAM-2 60.2
CCN(C(=O)c1cnc(N2CCOCC2)c2ccccc12)c1cc(C)ccc1C	none (no result: D2 antag, D2 ag-1, D2 PAM-2)
c1ccc(Cn2cc(CNc3ccccc3)nn2)cc1	D2 antag 42
CC(C)c1ccc(-c2nnn(CCC(=O)O)n2)cc1	D2 ag-1 inconclusive, D2 PAM-2 81
COc1ccc(CNC(=O)C2CCC(=O)N(CCCN3CCCC3=O)C2)cc1 (stereo unspecified)	none
O=C(Cn1c2[n+](c3ccc(C(F)(F)F)cc31)CCCCC2)c1ccc2c(c1)OCCO2	none
Cc1ccc(CN=c2c([N+](=O)[O-])nn(-c3ccc4c(c3)OCCO4)n2O)cc1	D2 ag-1 inconclusive, D2 PAM-2 135
OCC1(CCOc2ccccc2)CCN(Cc2ccccc2OC(F)F)CC1	none
N#Cc1cnn(Cc2ccccc2)c1/N=C/N1CCOCC1	D2 antag 34 (no result: D2 PAM-1)
CCOC(=O)N1CCC(NC(=O)c2cnn(-c3ccc(C)cc3)c2C2CCN(C(=O)OC(C)(C)C)CC2)CC1	none (no result: D2 antag, D2 ag-1, D2 PAM-2)
O=C(NC1CCN(Cc2ccc(Cl)cc2)CC1)c1cn(-c2ccccc2)nc1-c1cccnc1	D2 antag 74
Cc1ccc(C(C)C)c(OCCSc2nc(-c3ccccc3F)nc3cc(=O)[nH]n23)c1	none (no result: D2 antag, D2 ag-1, D2 PAM-2)
CC(=O)c1c(OCC(=O)O)ccc2c(C)cc(=O)oc12	D2 antag 47
N#Cc1cccc(NC(=O)Nc2cccs2)c1	none
COc1ccc(Cl)c(NC(=O)NCCN2CCN(c3ccccc3)CC2)c1	none
Cc1ccc(NC(=O)[C@@H]2CCCN2S(=O)(=O)c2ccccc2F)cc1	none
CCN(CC)c1ccc(/C=C2\C(=O)c3ccc(C(=O)O)cc3C2=O)cc1	D2 antag 54.4, D2 ag-2 109.9
COc1ccccc1NC(=S)NC(=O)Cc1ccc(Cl)cc1	D2 antag 52.3
COc1cc(O)c(C(CC(=O)N2CCCC(C)C2)c2ccc(N(C)C)cc2)c(OC)c1 (stereo unspecified)	D2 antag 31
